# The sample as a whole holds a higher share of hits than the screen did.
# Giardia FBPA inh-1 – Giardia lamblia aldolase inhibition; A8B2U2; purified Giardia FBPA; Potency, µM (titrated, usually from 59.6 µM), inactives show at the highest dose activity, negative = inhibition, usual class: inhibitors; 290,000 compounds, 0.71% hits; AID 2451; note: nearly all actives have a fitted effect of over 55% in size
# Target sequence (A8B2U2 whole entry, looked up): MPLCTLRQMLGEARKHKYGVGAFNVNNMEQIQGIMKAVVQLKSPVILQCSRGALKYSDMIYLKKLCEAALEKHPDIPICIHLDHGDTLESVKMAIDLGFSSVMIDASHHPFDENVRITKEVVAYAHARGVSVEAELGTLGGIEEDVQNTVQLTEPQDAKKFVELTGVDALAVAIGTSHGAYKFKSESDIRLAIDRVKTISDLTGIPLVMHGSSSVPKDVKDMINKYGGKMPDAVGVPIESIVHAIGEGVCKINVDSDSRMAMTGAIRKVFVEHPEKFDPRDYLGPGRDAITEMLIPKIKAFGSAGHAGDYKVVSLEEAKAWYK
#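 Giardia FBPA (40 nM reagent) was preincubated 10 min at RT with compound (up to 57.5 uM final), then substrate plus GAPDH/TPI/NAD/arsenate coupling system with diaphorase/resazurin was added; resorufin fluorescence (525/598 nm) was read after 20 min.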
# Cruzain inh noDet – cruzain (T. cruzi) inhibition without detergent. P25779. purified cruzain, Z-FR-AMC fluorescence, no detergent. Potency, µM, without a hit: max response, negative = inhibition, usual class: inhibitors. 200,000 compounds, 2.3% hits. AID 1476;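 note: plate controls were enzyme without inhibitor for no effect and buffer without enzyme for full effect; nearly all actives have a fitted effect of over 40% in size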
# Target sequence (P25779 123-467 limits assumed): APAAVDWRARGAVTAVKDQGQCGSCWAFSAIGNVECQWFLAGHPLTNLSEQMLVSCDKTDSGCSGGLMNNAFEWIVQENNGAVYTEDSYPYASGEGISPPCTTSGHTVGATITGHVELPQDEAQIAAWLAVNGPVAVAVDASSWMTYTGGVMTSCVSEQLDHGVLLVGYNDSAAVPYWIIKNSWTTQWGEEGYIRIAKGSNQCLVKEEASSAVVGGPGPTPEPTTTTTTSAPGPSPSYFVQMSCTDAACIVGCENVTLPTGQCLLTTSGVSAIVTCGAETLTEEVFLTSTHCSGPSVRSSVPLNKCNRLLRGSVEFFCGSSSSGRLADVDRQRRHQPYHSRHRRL
#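 Detergent-free condition (0.00005% Triton X-100) in acetate buffer pH 5.5 with DTT. 1.5 nM enzyme and compound were pre-mixed 15 min, then 2 uM Z-FR-AMC substrate added; reaction progress from fluorescence change between first and third reads (60 s).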
# Cruzain inh Det – inhibitors of Trypanosoma cruzi cruzain with detergent | P25779 | purified cruzain, Z-FR-AMC fluorescence, 0.01% Triton | Potency, µM, for inactives: max response, negative = inhibition, hits mostly inhibitors | 200,000 compounds, 0.43% hits | AID 1478;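 note: plate controls were neutral wells for no effect and buffer without enzyme for full effect; nearly all actives have a fitted effect of over 40% in size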
#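 Compounds were screened in titration against cruzain (1.5 nM) with 0.01% Triton X-100 to counter colloidal aggregation. Activity was the AMC fluorescence increase over 60 s after adding 2 uM Z-FR-AMC at pH 5.5.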
# Giardia growth – blocks growth of Giardia lamblia trophozoites | shares compounds with Giardia FBPA inh-1 | Giardia lamblia trophozoite growth inhibition | Potency, µM (titrated, usually from 57.5 µM), inactives show top-dose activity change, negative = inhibition, hits mostly inhibitors | 1,500 compounds, 5% hits;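 note: trophozoites exposed to compound for 48 h at 37 °C; nearly all actives have a fitted effect of over 70% in size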
# Mammalian tox – counter-screen for Giardia aldolase inhibitors: mammalian cell toxicity. mammalian cell viability counter-screen, qHTS. 1,500 compounds, 4% hits. shares compounds with Giardia FBPA inh-1. Potency, µM (doses to about 57.5 µM), for the others: top-dose viability change, negative = toxicity, hits mostly inhibitors. AID 2786;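 note: Chinese hamster ovary cells used as mammalian cytotoxicity surrogate; viability measured as cellular ATP by luminescence; compound exposure lasted 48 h before reading; nearly all actives have a fitted effect of over 60% in size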
# Giardia FBPA inh-2 – confirmation of Giardia fructose-bisphosphate aldolase inhibitors; shares compounds with Giardia FBPA inh-1; purified Giardia aldolase enzyme activity, qHTS; Potency, µM (top dose mostly 57.5 µM), for inactives: top-dose activity change, negative = inhibition, actives largely listed as inhibitors; 1,500 compounds, 5% hits; AID 2787; note: nearly all actives have a fitted effect of over 45% in size
# Rabbit aldolase – selectivity test for Giardia aldolase inhibitors: rabbit aldolase; shares compounds with Giardia FBPA inh-1; Potency, µM (series often up to 57.5 µM), for the others: at the highest dose activity, negative = inhibition, hits mostly inhibitors; Rabbit muscle FBPA enzyme inhibition, selectivity counter-screen; 1,500 compounds, 4% hits; note: nearly all actives have a fitted effect of over 60% in size
# GAPDH counter – counter-screen for Giardia aldolase inhibitors: GAPDH coupling enzyme. shares compounds with Giardia FBPA inh-1. GAPDH coupling enzyme counterscreen, biochemical, qHTS. Potency, µM (series often up to 57.5 µM), for inactives: at the top dose activity change, negative = inhibition, most hits filed as inhibitors. 1,500 compounds, 6% hits. AID 2795; note: nearly all actives have a fitted effect of over 55% in size
# Starred values were filed as active, the others as inactive; ? = inconclusive; / = not tested or not shown; [ ] = dose if it differs, or a comment. Calls come from the whole dose curve; as a rule, active = well fitted curve in the direction sought with a large enough effect; inconclusive = small, poorly fitted or top-dose-only effect, or another doubt; inactive = no such curve, though single readings can be large; an effect the other way counts as inactive or inconclusive. Unless noted, % is set by controls: 0 for no effect and ±100 for the full control effect; potency is the fitted concentration of half-maximal effect.
SMILES,Giardia FBPA inh-1,Cruzain inh noDet,Cruzain inh Det,Giardia growth,Mammalian tox,Giardia FBPA inh-2,Rabbit aldolase,GAPDH counter
O=C(CN1CCN(c2ccccc2)CC1)Nc1nccs1,-15%,-2%,0%,/,/,/,/,/
COc1ccc(CCNC(=O)CCc2cn(Cc3ccc(F)cc3)c3ccccc23)cc1OC,/,?,-4%,/,/,/,/,/
COC(=O)C1=C(C(=O)OC)[C@@H]2N(Cc3ccccc3)c3ccccc3[C@@]23C[C@@H](C(=O)OC)N(S(=O)(=O)c2ccc4c(c2)OCCN4C)C3=N1,2%[12.9 µM],/,/,/,/,/,/,/
Cc1ccc(C)c(NC(c2ccccc2)c2nnc(-c3ccccc3F)o2)c1 (stereo not drawn),/,4%,-2%,/,/,/,/,/
Cc1ccc(CCNC(=O)c2ccc3c(c2)N(Cc2cccc(C)c2)C(=O)c2ccccc2S3(=O)=O)cc1,/,?,0%,/,/,/,/,/
NC=O,/,4%,3%,/,/,/,/,/
C/C(N=NC(=[SH+])SCc1ccccc1)=C1\C=CC=CN1.[Cl][Cu],/,-8%,5%,/,/,/,/,/
Cc1n[nH]c(=O)nc1N/N=C/c1ccc(O)c([N+](=O)[O-])c1,18µM*,3%,-1%,14µM*,10%,-11%,-15%,-6%
CCOc1ccc2nc(NC(=O)c3nc(SCc4ccccc4F)ncc3Cl)sc2c1,/,-7%,-4%,/,/,/,/,/
CC(C)(C)c1ccc(C(=O)Nc2cccc3c(=O)[nH][nH]c(=O)c23)cc1,20µM*,-18%,-8%,?,?,-5%,-3%,0%
COc1cc2cc3c4c(cc(OC)c(OC)c4c2cc1OC)CCN3C,?,?,-3%,/,/,/,/,/
O=C1C2=CC[C@@H]3C(=O)N(c4ccc(F)cc4F)C(=O)[C@H]3[C@H]2[C@H](O)[C@H]2O[C@H]12,1%[12.9 µM],/,/,/,/,/,/,/
CSc1nccn1C(=O)c1ccccc1[N+](=O)[O-],28µM*,/,/,11%[10.4 µM],9%,-14%,-11%,-10%
CO[C@@H]1COC(=O)[C@@H](CCSC)NC(=O)C/C=C\[C@@H](C)COC(=O)[C@H](C)NC(=O)C/C=C\[C@H]1C,3%[12.9 µM],/,/,/,/,/,/,/
Cc1cccc(N2CCN(Cc3nnc(-c4ccccc4C)o3)CC2C)c1 (stereo not drawn),/,10%,-2%,/,/,/,/,/
O=C(/C=C/c1ccc(Cl)cc1)NC(=S)N1C[C@H]2C[C@H](C1)c1cccc(=O)n1C2,7.1µM*,/,/,-22%,15%,4%,5%,4%
CCOc1ccccc1NC(=O)CN1C(=O)CC(c2ccco2)Sc2ccccc21 (stereo not drawn),/,-16%,-10%,/,/,/,/,/
O=C(Cn1c(=O)oc2cc(S(=O)(=O)NCc3ccccc3)ccc21)N(CCO)Cc1ccccc1,/,1%,-3%,/,/,/,/,/
CCOC(=O)c1c(-c2ccccc2)oc2cc(Br)c(OCc3ccccc3)cc12,/,3%,0%,/,/,/,/,/
C=CCN1c2ccccc2[C@]23C[C@@H](C(=O)OC)N(S(=O)(=O)c4ccc5c(c4)OCCN5C)C2=NC(C(=O)OC)=C(C(=O)OC)[C@H]13,-1%[12.9 µM],/,/,/,/,/,/,/
CCCC(c1cc(C(C)(C)C)c(O)cc1C)c1cc(C(C)(C)C)c(O)cc1C,/,13%,-1%,/,/,/,/,/
CC1=C(C#N)C(=O)N(C2CCS(=O)(=O)C2)C(=O)/C1=C\c1ccco1 (stereo not drawn),10µM*,/,/,12%[38.3 µM],-6%,?,?,21µM*
O=S(=O)(c1ccc(F)cc1)N1CCN(CC(O)COc2ccccc2F)CC1 (stereo not drawn),28µM*,/,/,?,-15%,2%,1%,7%
COC(=O)/C=C1\S/C(=N\N=C\CC(=O)OC)NC1=O,16µM*,/,/,19%,14%,-6%,3%,-11%
Cc1ccc(-c2nn(-c3ccc(F)cc3F)c3c2cnc2c(F)cccc23)cc1,/,-9%,1%,/,/,/,/,/
SMILES,Giardia FBPA inh-1,Cruzain inh noDet,Cruzain inh Det,Giardia growth,Mammalian tox,Giardia FBPA inh-2,Rabbit aldolase,GAPDH counter
c1ccc(CCN(Cc2ccccc2)C2CCN(C3CCCC3)CC2)cc1,20µM*,/,/,45µM*,-8%,6%,1%,3%
Cc1cccc(C(=O)NC(=S)NNC(=O)c2ccccc2Cl)c1,?,2%,6%,-16%[38.3 µM],-27%,6%,-20%,-19%
CCOc1ccc(C2=C(C(=O)CC)Sc3nncn3N2C(=O)CC)cc1,/,28%,-11%,/,/,/,/,/
O=C(CSCn1nnc2c(=O)[nH]c(Cc3ccc(F)cc3)nc21)Nc1cccc(C(F)(F)F)c1,/,9%,-4%,/,/,/,/,/
Clc1ccc(CSc2ncnc3c2ncn3[C@@H]2CCCCO2)cc1,/,-6%,-3%,/,/,/,/,/
Cc1ccc(N(CC(O)Cn2c3ccccc3c3ccccc32)S(=O)(=O)c2ccc(F)cc2)cc1 (stereo not drawn),/,8%,11%,/,/,/,/,/
Cn1c(=O)c2c(nc(N3CCOCC3)n2Cc2ccc(Br)cc2)n(C)c1=O,/,6%,-3%,/,/,/,/,/
CCOc1ccc(CNC(=O)c2cc3c(=O)n(Cc4cccs4)ccc3nc2C)cc1,/,?,-2%,/,/,/,/,/
CSC1=NS(=O)(=O)c2c(C)nn(C)c2S1,16µM*,/,/,30%,9%,-3%,40µM*,?
Nc1c(/C=C2/C=CC(=O)C(O)=C2)c(=O)nc2sc(CC(=O)N3CCCC3)nn12,7.9µM*,/,/,0%,6%,-18%,?,0%
N#C/C(=C/c1ccco1)C(N)=S,16µM*,/,/,?,6%,2%,2%,6%
O=C(N[C@@]1(C(=O)O)C[C@@H]1c1ccccc1)c1ccccc1,/,12%,-3%,/,/,/,/,/
CCc1nc2ccc(C(=O)NCCc3ccco3)cc2nc1CC,-2%,/,/,/,/,/,/,/
COc1cc2c(cc1OC)C(COc1ccccc1OC)N(C(=O)COc1ccc(Cl)cc1)CC2 (stereo not drawn),/,-5%,-1%,/,/,/,/,/
Cc1ccc(C)c(-n2cc(-c3ccccc3)nc2SCC(=O)Nc2ccccc2)c1,/,?,-1%,/,/,/,/,/
COc1nc(OC)nc(N2CCCCCC2)n1,0%,4%,-4%,/,/,/,/,/
S=C(Nc1cccc(Cl)c1)Nc1cccc2cnccc12,0.25µM*,-14%,?,12%[38.3 µM],10%,?,?,25µM*
COc1cccc(CN2CCSCC2)c1,?,0%,-1%,/,/,/,/,/
C=CCn1c(COc2cccc3cccnc23)nnc1SCC(=O)O,?,-4%,0%,/,/,/,/,/
CC(C)c1ccccc1OCC(O)CN1CCN(S(=O)(=O)c2ccc([N+](=O)[O-])cc2)CC1 (stereo not drawn),18µM*,/,/,5.6µM*,2%,-4%,-11%,-7%

# Screens (PubChem)
